Calls of active or inactive are those of the source.
Key:
[1] = optical density shifts of acrAB sulA E. coli – strain DRC41, OD650, 48 h, E. coli filamentation inducer project, primary screen (AID 1152); settings: higher = more signal, called active from +8 up or from −8 down;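 further: E. coli MC1000 strain DRC41 lacking acrAB efflux pump and sulA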
[2] = probe aLefty1 binding on compound microarray – biochemical, small-molecule microarray, 635/667 nm fluorescence, primary screen (AID 1153); settings: higher = more signal;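 further: score merges spot fluorescence with signal-to-noise ratio from the scanned slide images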
[3] = plasmodial surface anion channel blockers, osmotic lysis – cell-based, P. falciparum Indochina, OD700, 1 h, primary screen (AID 1154); settings: P. falciparum Indochina infected RBC osmotic lysis, higher = more signal, called active from +8 up or from −8 down
[4] = plasmodial surface anion channel blockers, osmotic lysis – cell-based, P. falciparum Indochina, OD700, 2 h, primary screen (AID 1155);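 further: lysis reports solute entry through the parasite surface anion channel PSAC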; settings: P. falciparum Indochina infected erythrocytes, higher = more signal, called active from +8 up or from −8 down
[5] = changes in parasitized red cell lysis, either direction – P. falciparum Indochina, OD700, 3 h, PSAC antagonist project, primary screen (AID 1156); settings: P. falciparum-infected erythrocytes, osmotic lysis, higher = more signal, called active from +8 up or from −8 down
[6] = plasmodial surface anion channel blockers, osmotic lysis – cell-based, P. falciparum Indochina, OD700, 18 h, primary screen (AID 1157); settings: P. falciparum Indochina infected erythrocytes, osmotic lysis OD700, 18 h; higher = more signal, called active from +8 up or from −8 down
[7] = S6 kinase pathway phospho-S6 level changes – cell-based, A549, cytoblot, luminescence, serum-stimulated, primary screen (AID 1158); settings: 5 h, higher = more signal;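 further: serum-stimulated A549 lung adenocarcinoma cells; signal is phosphorylated S6 detected by cytoblot immunostaining with HRP secondary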
[8] = target: NADPH oxidase 2 (Homo sapiens) (UniProt P04839); assay: compounds shifting NOX2 Amplex Red fluorescence – cell-based, HEK293-NOX2, PMA-stimulated, NOX inhibitor project, primary screen (AID 1159); settings: 45 min, higher = more signal, called active from +8 up or from −8 down; further: test concentration not given here
[9] = target: NADPH oxidase 4 (Homo sapiens) (UniProt Q9NPH5); assay: compounds shifting NOX4 Amplex Red fluorescence – cell-based, HEK293-NOX4, tetracycline-induced, NOX inhibitor project, primary screen (AID 1160); settings: HEK293-NOX4, Amplex Red H2O2 fluorescence, 45 min; higher = more signal, called active from +8 up or from −8 down
[10] = target: NADPH oxidase 5 (Homo sapiens) (UniProt Q96PH1); assay: compounds shifting NOX5 Amplex Red fluorescence – cell-based, HEK293-NOX5, NOX inhibitor project, primary screen (AID 1161); settings: HEK293-NOX5, ionomycin, 45 min, higher = more signal
NADPH oxidase 5 (Homo sapiens), sequence (Q96PH1 whole entry, looked up): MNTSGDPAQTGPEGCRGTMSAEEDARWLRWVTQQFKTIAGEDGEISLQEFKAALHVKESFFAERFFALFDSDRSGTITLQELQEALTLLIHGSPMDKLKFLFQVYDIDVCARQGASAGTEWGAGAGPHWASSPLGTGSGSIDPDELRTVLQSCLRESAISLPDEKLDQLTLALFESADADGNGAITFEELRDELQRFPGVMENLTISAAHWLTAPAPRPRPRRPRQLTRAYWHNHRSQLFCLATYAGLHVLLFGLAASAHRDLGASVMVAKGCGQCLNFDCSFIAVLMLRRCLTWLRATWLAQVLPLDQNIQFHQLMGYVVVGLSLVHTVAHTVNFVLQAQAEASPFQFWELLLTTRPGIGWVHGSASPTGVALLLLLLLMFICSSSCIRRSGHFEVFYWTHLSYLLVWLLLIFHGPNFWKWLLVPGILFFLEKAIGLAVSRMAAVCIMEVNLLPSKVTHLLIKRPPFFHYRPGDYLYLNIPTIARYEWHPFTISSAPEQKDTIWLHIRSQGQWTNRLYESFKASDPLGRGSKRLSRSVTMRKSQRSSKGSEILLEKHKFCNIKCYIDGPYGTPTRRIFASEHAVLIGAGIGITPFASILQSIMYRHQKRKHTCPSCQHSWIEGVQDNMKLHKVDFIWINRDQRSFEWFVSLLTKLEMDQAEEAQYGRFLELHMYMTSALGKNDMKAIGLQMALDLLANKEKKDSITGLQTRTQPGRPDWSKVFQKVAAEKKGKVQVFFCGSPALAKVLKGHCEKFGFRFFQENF

NADPH oxidase 2 (Homo sapiens), sequence (P04839 whole entry, looked up): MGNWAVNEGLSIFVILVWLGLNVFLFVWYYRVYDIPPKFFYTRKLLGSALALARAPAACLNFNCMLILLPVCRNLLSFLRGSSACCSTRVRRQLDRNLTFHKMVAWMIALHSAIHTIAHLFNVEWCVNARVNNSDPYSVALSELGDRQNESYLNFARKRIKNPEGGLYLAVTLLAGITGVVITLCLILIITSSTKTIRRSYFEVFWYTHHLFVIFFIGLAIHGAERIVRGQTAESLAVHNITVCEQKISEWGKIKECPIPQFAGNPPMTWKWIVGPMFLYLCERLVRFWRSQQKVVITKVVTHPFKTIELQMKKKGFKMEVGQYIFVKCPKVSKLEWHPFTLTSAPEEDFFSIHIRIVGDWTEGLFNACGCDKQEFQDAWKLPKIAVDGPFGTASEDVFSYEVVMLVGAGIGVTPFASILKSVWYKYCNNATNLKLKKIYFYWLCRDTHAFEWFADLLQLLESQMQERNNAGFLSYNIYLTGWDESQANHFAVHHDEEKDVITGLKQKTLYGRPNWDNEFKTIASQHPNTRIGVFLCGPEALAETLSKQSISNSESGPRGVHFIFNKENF
NADPH oxidase 4 (Homo sapiens), sequence (Q9NPH5 whole entry, looked up): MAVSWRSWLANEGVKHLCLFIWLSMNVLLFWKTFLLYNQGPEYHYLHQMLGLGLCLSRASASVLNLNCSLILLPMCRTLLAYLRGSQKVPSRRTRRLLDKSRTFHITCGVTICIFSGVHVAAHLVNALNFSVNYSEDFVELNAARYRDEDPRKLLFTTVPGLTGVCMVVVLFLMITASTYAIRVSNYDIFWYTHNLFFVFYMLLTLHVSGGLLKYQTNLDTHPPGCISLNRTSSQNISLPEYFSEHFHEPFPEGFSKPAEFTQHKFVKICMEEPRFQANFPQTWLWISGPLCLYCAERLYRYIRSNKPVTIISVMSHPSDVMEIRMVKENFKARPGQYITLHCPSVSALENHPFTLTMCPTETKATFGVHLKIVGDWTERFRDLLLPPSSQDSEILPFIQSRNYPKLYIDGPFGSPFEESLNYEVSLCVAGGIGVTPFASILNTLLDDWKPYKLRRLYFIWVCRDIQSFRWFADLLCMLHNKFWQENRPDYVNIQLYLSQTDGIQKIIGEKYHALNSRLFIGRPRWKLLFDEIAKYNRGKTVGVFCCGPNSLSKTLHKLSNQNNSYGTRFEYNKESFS

Compound | z-score [1] | composite z-score [2] | z-score [3] | z-score [4] | z-score [5] | z-score [6] | z-score [7] | z-score [8] | z-score [9] | z-score [10]
COCCOC(=O)N1C(=O)[C@@]2(c3cc(C#CC4=CCCCC4)ccc31)[C@H](c1ccc(O)cc1)N1[C@H](c3ccccc3)[C@H](c3ccccc3)OC(=O)[C@H]1[C@@H]2C(=O)N1CCc2cc(OC)c(OC)cc2C1 | -0.164 (inactive) | 0.0355 | 0.751 (inactive) | 0.394 (inactive) | -6.44 (inactive) | 0.0991 (inactive) | -0.294 | 1.48 (inactive) | 1.04 (inactive) | 1.03
C=CC[C@]12N=C(c3ccc(OCCCO)cc3)O[C@H]1c1ccccc1N(CCC)C2=O | -0.0423 (inactive) | 1.26 | 32.8 (active) | 33.1 (active) | 2.98 (inactive) | 4.84 (inactive) | 0.204 | -2.03 (inactive) | 0.00147 (inactive) | -1.71
C[N+](C)(C)CCCC[C@@H]1NC(=O)[C@H]2C[C@@H](C(=O)NCCCCCN)[C@@H](c3ccc(O)cc3)N2C1=O | 0.108 (inactive) | 0.14 | 0.105 (inactive) | 0.0643 (inactive) | -3.73 (inactive) | -0.0429 (inactive) | -0.0286 | 0.081 (inactive) | -0.0444 (inactive) | 0.204
C=C(C(=O)CC[C@@H](OC(=O)c1cccnc1)c1cccc(OCCO)c1)C(C)C | 1.35 (inactive) | -0.309 | 13.8 (active) | 0.717 (inactive) | -0.204 (inactive) | -1.02 (inactive) | 0.62 | -0.967 (inactive) | -0.193 (inactive) | -1.84
O=C1O[C@H](c2ccccc2)[C@H](c2ccccc2)N2[C@H]1[C@@H](C(=O)N1CCCCCCC1)[C@]1(C(=O)Nc3ccc(C#CCCO)cc31)[C@H]2c1ccc(O)cc1 | 1.48 (inactive) | 3.06 | 1.01 (inactive) | -0.0898 (inactive) | 0.0261 (inactive) | 0.295 (inactive) | 0.0374 | 1.28 (inactive) | 0.892 (inactive) | 1.38
COC(=O)[C@@]1(Cc2ccc(F)cc2)[C@H]2c3cc(C(=O)N(C)C)n(Cc4cccc5ccccc45)c3C[C@H]2CN1C(=O)c1ccccc1 | -1.92 (inactive) | 0.0568 | 8.44 (active) | 1.29 (inactive) | 1.07 (inactive) | 1.28 (inactive) | -0.779 | 0.105 (inactive) | -3.8 (inactive) | 0.592
C[N+](C)(C)CCCC[C@@H]1NC(=O)[C@H]2C[C@@H](C(=O)O)[C@@H](c3ccc(O)cc3)N2C1=O | 1.03 (inactive) | 0.0437 | 3.34 (inactive) | 1.17 (inactive) | -2.47 (inactive) | 0.302 (inactive) | 1.2 | -1.77 (inactive) | -1.23 (inactive) | -0.411
O=C(O)C1=CC[C@H]2C(=O)N(c3ccccc3)C(=O)[C@@H]12 | -0.569 (inactive) | 0.348 | 0.61 (inactive) | 1.11 (inactive) | -0.803 (inactive) | 0.707 (inactive) | -1 | 0.536 (inactive) | -0.267 (inactive) | -0.253
COCCCNC(=O)[C@@]1(Cc2ccccc2I)c2ccccc2C(=O)N(Cc2ccccc2OC)[C@H]1c1ccc(CO)cc1 | 0.567 (inactive) | -0.164 | 10.1 (active) | 1.27 (inactive) | 1.73 (inactive) | 0.576 (inactive) | -0.0483 | -1.68 (inactive) | 0.642 (inactive) | -1.19
COc1cccc(C)c1NC(=O)O[C@H]1[C@H](OC(=O)Nc2ccccc2)[C@@H](OC(=O)Nc2ccccc2)[C@@H](OC)O[C@@H]1CO | -0.818 (inactive) | 0.26 | 3.02 (inactive) | 0.121 (inactive) | 0.376 (inactive) | 0.421 (inactive) | 0.249 | -7.01 (inactive) | -1.26 (inactive) | -2.29
C=C[C@H](C)[C@@H](OC(=O)Nc1ccc(SC)cc1)c1ccc(OCCO)cc1 | -2.61 (inactive) | 0.459 | 28.3 (active) | 20.6 (active) | 3.01 (inactive) | 2.27 (inactive) | -0.336 | -1.31 (inactive) | -1.23 (inactive) | 0.0398
COc1ccc(C(=O)Nc2ccc(CN3C(=O)[C@]4(O[C@H](CC(=O)N(CCO)Cc5ccccc5)[C@@H]([Si](C)(C)c5ccc(OC)cc5)[C@@H]4C)c4ccccc43)cc2)cc1 | 0.863 (inactive) | -0.142 | 4.94 (inactive) | 1.89 (inactive) | 0.439 (inactive) | 1.02 (inactive) | 0.383 | 0.658 (inactive) | 0.801 (inactive) | 3.23
CC(C)C[C@@H]1NC(=O)[C@@H]2C[C@H](C(=O)NCCCCCNC(=O)CS)[C@H](c3ccc(O)cc3)N2C1=O | 2.03 (inactive) | 0.165 | 0.625 (inactive) | -0.37 (inactive) | 0.768 (inactive) | -0.73 (inactive) | 2.48 | -1.18 (inactive) | -1.35 (inactive) | -3.05
O=C1O[C@H](c2ccccc2)[C@H](c2ccccc2)N2[C@H]1[C@@H](C(=O)Nc1nc3ccccc3s1)[C@]1(C(=O)Nc3ccccc31)[C@H]2c1ccccc1OCCO | 0.185 (inactive) | 0.347 | 7.3 (inactive) | 5.1 (inactive) | -5.41 (inactive) | 1.79 (inactive) | 0.354 | 1.47 (inactive) | 0.862 (inactive) | 1.86
CS(=O)(=O)CCOC(=O)C1=CC(CCCO)=CC(C2CC2)N(Cc2sc3ccccc3c2Cl)C=C1C(=O)OCCS(C)(=O)=O (stereo not given) | -0.406 (inactive) | 0.52 | 12.8 (active) | 2.13 (inactive) | 0.978 (inactive) | 1.41 (inactive) | 0.248 | -0.739 (inactive) | -0.315 (inactive) | -1.11
C=CCC(OC(C)=O)[C@@H]1[C@@H](N(Cc2ccc(-c3ccccc3)cc2)C(=O)Cc2ccc(OC)cc2)c2cc(OCCCO)ccc2N1C(=O)c1ccc2ccccc2c1 (stereo not given in full) | -0.894 (inactive) | -0.529 | 1.23 (inactive) | 0.384 (inactive) | -0.247 (inactive) | 0.41 (inactive) | -0.111 | -0.48 (inactive) | 0.832 (inactive) | 0.808
COc1ccc(C(O)C2C=CC3C(=O)N(c4ccccc4)C(=O)C3N2Nc2ccccc2F)c2ccccc12 (stereo not given) | -0.462 (inactive) | 1.16 | 3.82 (inactive) | 1.71 (inactive) | 0.419 (inactive) | 1.05 (inactive) | -0.593 | -0.232 (inactive) | -1.7 (inactive) | -2.13
C=CCNC(=O)[C@H]1[C@@H]2C(=O)O[C@@H](c3ccccc3)[C@@H](c3ccccc3)N2[C@@H](c2ccc(O)cc2)[C@]12C(=O)Nc1ccc(C#CCC(C(=O)OC)C(=O)OC)cc12 | 0.824 (inactive) | -0.188 | 8.47 (active) | 1.51 (inactive) | 0.416 (inactive) | 0.432 (inactive) | 0.0591 | 1.82 (inactive) | 0.194 (inactive) | 1.93
COCCOC(=O)N1C(=O)[C@@]2(c3cc(C#CCNC(N)=O)ccc31)[C@H](C(=O)Nc1nc3ccccc3s1)[C@H]1C(=O)O[C@H](c3ccccc3)[C@H](c3ccccc3)N1[C@@H]2c1ccc(O)cc1 | -0.614 (inactive) | 0.317 | 1.1 (inactive) | 0.476 (inactive) | -0.385 (inactive) | 1.05 (inactive) | 0.637 | 0.95 (inactive) | -1.12 (inactive) | 0.142
C=CCNC(=O)[C@@H]1[C@H]2C(=O)O[C@H](c3ccccc3)[C@H](c3ccccc3)N2[C@H](c2ccc(OCCO)cc2)[C@@]12C(=O)N(C(=O)OCCOC)c1ccccc12 | 0.127 (inactive) | 0.258 | 3.15 (inactive) | 1.27 (inactive) | -0.947 (inactive) | 0.442 (inactive) | -0.296 | 0.406 (inactive) | 0.789 (inactive) | -0.0693
CC(C)(C)OC(=O)CC[C@@]1(C(N)=O)N=C(c2ccc(OCCCO)cc2)O[C@@H]1c1ccccc1CN=[N+]=[N-] | -0.216 (inactive) | 0.997 | 23.4 (active) | 5.68 (inactive) | -1.49 (inactive) | 0.739 (inactive) | 0.0301 | 1.11 (inactive) | 1.09 (inactive) | 0.369
[N-]=[N+]=Nc1ccccc1C[C@]1(C(=O)N2CCCCC2)N=C(c2ccc(OCCCO)cc2)O[C@H]1c1ccccc1 | 0.699 (inactive) | 0.179 | 18 (active) | 4.52 (inactive) | 3.48 (inactive) | 1.87 (inactive) | -0.0985 | -1.76 (inactive) | -0.593 (inactive) | -1.68
CN1C(=O)C2CC=C(C3=CCO[C@@H]3[C@H]3CCCN3S(=O)(=O)c3ccccc3[N+](=O)[O-])CC2C1=O (stereo not given in full) | -0.62 (inactive) | -0.191 | 5.38 (inactive) | 0.672 (inactive) | -0.604 (inactive) | -0.0627 (inactive) | -0.307 | 0.278 (inactive) | 1.22 (inactive) | 0.32
CC[C@@H]1C=C(C(=O)O)[C@H](c2cccc(Cl)c2)N1S(=O)(=O)c1ccc(C)cc1 | -1.23 (inactive) | 0.0043 | 0.522 (inactive) | 0.229 (inactive) | -0.0699 (inactive) | 0.29 (inactive) | -0.861 | 0.416 (inactive) | 0.185 (inactive) | 0.272
CCCCC(=C=CC[C@H](O)c1cccc(OCCO)c1)C[C@H](O)c1cc(Cl)cc(Cl)c1O | 0.513 (inactive) | 0.0999 | 22 (active) | 5.56 (inactive) | 0.718 (inactive) | 1.48 (inactive) | 0.295 | -2.45 (inactive) | -1.46 (inactive) | -2.02
COC(=O)[C@@]1(Cc2ccc(F)cc2)[C@H]2c3cc(C(=O)N(C)C)n(Cc4ccc(C(F)(F)F)nc4)c3C[C@H]2CN1C(=O)c1ccccc1 | -1 (inactive) | 0.589 | 1.93 (inactive) | 0.844 (inactive) | 0.893 (inactive) | 0.987 (inactive) | -0.0002 | 0.267 (inactive) | 0.32 (inactive) | 0.568

From PubChem BioAssay
